Screening results as filed in PubChem.
Rows were chosen to be rich in hits. Some 3.2% of all compounds tested hit in one or more screens of this group.
RE007 growth inh: less growth of the S. pombe RE007 Vpr strain; Potency, µM (titrated, usually from 92.2 µM), hits mostly inhibitors; hit rate 0.21% among 360,000; S. pombe RE007 Vpr strain, BacTiter-Glo ATP luminescence, 24 h; active = well fitted falling curve with a large enough effect; inconclusive = small, poorly fitted or top-dose-only effect; inactive = no such curve, though single readings can be large or run the other way; note: nearly all actives have a fitted effect of over 50% in size
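Fission yeast strain RE007, carrying one chromosomally integrated HIV-1 vpr copy, was seeded at OD 0.01 in PMG+AL medium with 23 nL pinned compound. After 24 h at 30 °C and 99% humidity, viability was read by BacTiter-Glo luminescence.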
Sm TGR block: inhibitors of Schistosoma mansoni thioredoxin glutathione reductase; Q962Y6; purified TGR, DTNB reduction, TNB absorbance 405 nm; Potency, µM (titrated, usually from 114 µM), actives largely listed as inhibitors; hit rate 3% among 360,000; AID 485364; note: nearly all actives have a fitted effect of over 60% in size
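TGR 20 nM + NADPH 100 uM (dispensed conc.), cpd preinc 15 min RT; start with NADPH (500 uM addition) then DTNB (15 mM addition). Kinetic TNB absorbance, 405 nm filter. Four-parameter Hill fit across titration.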
AMA1 RON2 block: AMA1-RON2 (P. falciparum) interaction inhibition. Potency, µM (top dose mostly 58.2 µM), usual class: inhibitors. AlphaScreen AMA1-biotinylated RON2 peptide binding. hit rate 0.2% among 360,000; note: nearly all actives have a fitted effect of over 45% in size
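AMA1 (3D7) with his tag at 25 nM final met compounds first, then biotinylated RON2 peptide at 25 nM; detection used donor plus acceptor beads, 10 µg/mL apiece, read by AlphaScreen after 30 min at room temperature.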
TbPYK inhibitor: T. brucei pyruvate kinase inhibition. AID 624173. Potency, µM (titrated, usually from 76.8 µM), hits mostly inhibitors. hit rate 0.12% among 410,000. TbPYK enzyme, Kinase-Glo Plus ATP luminescence, 45 min; note: nearly all actives have a fitted effect of over 50% in size
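Screened from lowest to highest concentration, compounds were pinned into TbPYK/substrate mixtures, and ADP (130 uM final) was added. Plates sat at room temperature for 45 min prior to Kinase-Glo Plus detection by luminescence.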
LmPK inh: inhibitors of Leishmania mexicana pyruvate kinase | Q27686 | Potency, µM (series often up to 57.5 µM), usual class: inhibitors | hit rate 0.37% among 290,000 | purified LmPK, Kinase-Glo ATP luminescence, 1 h
Target sequence (Q27686 whole entry, looked up): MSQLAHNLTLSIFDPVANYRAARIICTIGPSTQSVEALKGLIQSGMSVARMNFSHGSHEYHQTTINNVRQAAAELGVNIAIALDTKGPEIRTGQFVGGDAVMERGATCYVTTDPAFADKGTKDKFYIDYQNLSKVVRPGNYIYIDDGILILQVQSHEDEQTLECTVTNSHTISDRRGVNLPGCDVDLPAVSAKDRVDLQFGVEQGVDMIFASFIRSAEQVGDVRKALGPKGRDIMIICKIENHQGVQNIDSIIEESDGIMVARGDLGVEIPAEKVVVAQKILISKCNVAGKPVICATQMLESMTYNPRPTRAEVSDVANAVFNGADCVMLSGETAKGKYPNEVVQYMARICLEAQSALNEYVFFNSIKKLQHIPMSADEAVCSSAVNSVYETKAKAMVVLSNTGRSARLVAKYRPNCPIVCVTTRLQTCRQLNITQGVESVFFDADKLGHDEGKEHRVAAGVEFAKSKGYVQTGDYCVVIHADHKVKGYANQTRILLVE
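Purified LmPK (0.1 nM) converted ADP (0.1 mM) to ATP with PEP (0.5 mM) in imidazole buffer pH 7.2 with KCl and MgCl2, 1 h at room temperature. ATP was read by Kinase-Glo luminescence; data normalized to uninhibited and no-enzyme controls.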
Hits are given with their value; n = inactive; u = inconclusive; x = not tested or not shown; [ ] = another dose, or the depositor's remark. Unless noted, calls come from the whole dose curve; as a rule, active = well fitted curve in the direction sought with a large enough effect; inconclusive = small, poorly fitted or top-dose-only effect, or another doubt; inactive = no such curve, though single readings can be large; an effect the other way counts as inactive or inconclusive.

SMILES	RE007 growth inh	Sm TGR block	AMA1 RON2 block	TbPYK inhibitor	LmPK inh
C/C(=N\Nc1ccc(Cl)cc1)c1c(O)cc(C)oc1=O	n	22.4µM	n	n	n
COc1ccc(C)cc1N(CC(=O)NCCSCc1ccco1)S(=O)(=O)c1ccc(C)cc1	n	31.6µM	n	n	n
CN1CCN(c2oc(/C=C/c3ccc(F)cc3)nc2C#N)CC1	x	n	x	n	x
CN(C)C(CNc1nnnn1-c1ccccc1)c1ccco1 (centres undefined)	n[3.69 µM]	44.7µM	n	x	n
O=C(CN1CCN(c2ccc(F)cc2)CC1)c1ccc2c(c1)OCO2	n	44.7µM	n	n	n
CC1CCN(C(=O)CSc2c(C(C)C)cnc3c2c(=O)n(C)c(=O)n3C)CC1	x	n	x	u	x
Cc1ccc(S(=O)(=O)/N=C2/NC(=O)/C(=C\c3cc(Br)cc(Br)c3O)S2)cc1	n	28.2µM	n	n	n
CCOc1ccccc1-c1c2cc(O)c(=O)cc-2oc2cc(O)c(O)cc12	u	45µM	u	u	n
CC(C)(C)C1=CC(=O)C(=O)C(C(C)(C)C)=C1	n	20µM	n	8.91µM	14.1µM
O=C(CCC(=O)N1CC2CCCN2c2ccccc21)NCc1ccccc1 (centres undefined)	x	n	x	n	x
O=C1c2ccccc2-c2nnc(-c3ccc(O)cc3)cc21	n	n	n	n	8.9µM
CCOC(=O)c1c(C)oc2nc(C)nc(Nc3cc(C)cc(C)c3)c12	x	n	x	n	x
Cn1c(=O)c2c(ncn2CCN(CCO)Cc2ccccc2)n(C)c1=O	n	45µM	n	n	n
O=c1c2cc(NC(=S)N3CCCC3)ccc2nc2n1CCCCC2	n	n	n	n	n
O=C(CNC(=O)c1ccc(Br)o1)Nc1ncccc1O	n	45µM	n	n	x
COc1ccccc1CN1CCCCC1c1cccnc1 (centres undefined)	n	n	n	n	n
O=C(/C=C/c1ccco1)Nc1ccc2c(c1)OCO2	n	14µM	n	n	n
CCOC(=O)c1ccc2c(c1)[C@@H]1C=CC[C@@H]1[C@H](c1cccc(OC)c1OC)N2	x	n	x	n	x
Cc1ccc(-c2nc(CS(=O)CC(=O)NCCc3ccc(Cl)cc3)c(C)o2)cc1 (centres undefined)	x	n	x	n	x
Cc1ccc(S(=O)(=O)N2CCN(C(=O)CN3CCOCC3)C2c2ccccc2)cc1 (centres undefined)	n	40µM	n	n	n
CC1(OC(=O)c2cnc3ccccc3n2)C(=O)C=C2C=C3CCCN3C=C2C1=O (centres undefined)	x	x	x	x	n[11.5 µM]
Cc1ccccc1NS(=O)(=O)c1ccc2[nH]cc(C(=O)NC3CCCCC3)c(=O)c2c1	x	n	x	n	x
CC(=O)C1=C(C)N(Cc2ccccc2)C(=O)N[C@H]1c1ccco1	n	18µM	n	n	n[11.5 µM]
CC(=O)N1N=C(c2ccccc2)OC1c1ccc([N+](=O)[O-])s1 (centres undefined)	35µM	32µM	n	n	n
O=C(CCS(=O)(=O)c1ccccc1)N(CCCN1CCOCC1)c1nc2c(F)cccc2s1	n	11.2µM	n	n	x
SMILES	RE007 growth inh	Sm TGR block	AMA1 RON2 block	TbPYK inhibitor	LmPK inh
Cc1ccc(-c2onc3ccc(Cl)cc23)cc1	n	n	n	n	n
CC(=O)Nc1ccccc1OCc1cc(=O)n2c3c(sc2n1)CCCC3	x	n	x	n	x
CCCOc1ccc(C2C(C(=O)c3ccc(C)o3)=C(O)C(=O)N2CCN2CCOCC2)cc1OC (centres undefined)	n	39.8µM	n	n	n
Cc1ccccc1S(=O)(=O)NC1OC(=O)C(Oc2ccccc2)=C1Br (centres undefined)	n	8.9µM	n	n	n
CC12CCC(=O)CC1CCC1C2CCC2(C)C1CCC2(C)O (centres undefined)	x	x	x	n	x
O=C(NCc1ccco1)/C(=C\c1ccco1)NC(=O)c1ccccc1Cl	n	n	n	n	n
N#C/C(=C\c1cccc(Cl)c1)C(=O)c1ccccc1	n	50µM	n	n	n
Cc1cc(NC(=O)c2cc(C(C)C)on2)no1	n	n	n	n	n
NC(=O)c1nsc(C(=O)N(c2ccc(F)cc2)C(C(=O)NCC2CCCO2)c2c[nH]c3ccccc23)c1N (centres undefined)	n	25.1µM	n	n	n
COc1ccc(C(=O)C[n+]2cn(C(F)F)c3ccccc32)c(F)c1	n	10µM	n	n	n[11.5 µM]
Cn1c(=O)n(C)c2cc(N3CCCCC3)c(NC(=O)c3ccc(C(C)(C)C)cc3)cc21	x	n	x	n	x
Cc1c(/C(O)=C2/C(=O)C(=O)N(CCN3CCOCC3)C2c2cccs2)cnn1-c1ccccc1 (centres undefined)	n	35µM	n	n	n
CC(NC(=O)c1ccccc1)c1nc2ccccc2n1Cc1ccccc1F (centres undefined)	x	n	x	x	n
CCCOc1ccc(N2C(=O)CC(N(Cc3ccco3)C(=O)CC)C2=O)cc1 (centres undefined)	n	14.1µM	n	n	n
Cc1ccc2occ(CC(=O)Nc3ccc(S(=O)(=O)N4CCC(C)CC4)cc3)c2c1	x	n	x	n	x
O=C(CSc1oc(-c2ccco2)nc1S(=O)(=O)c1ccccc1)NCC1CCCO1 (centres undefined)	n	15.8µM	n	n	n
O=C(CSc1oc(-c2ccco2)nc1S(=O)(=O)c1ccc(Cl)cc1)NCC1CCCO1 (centres undefined)	n	50.1µM	n	n	n
CC(C)CCNC(=O)c1cc(-c2ccco2)nc2ccccc12	n	40µM	n	n	n
Cc1cccc(CNC(=O)C2CCN(S(=O)(=O)c3ccc4c(c3)CCCN4C(=O)C3CCC3)CC2)c1	x	n	x	n	x
CCn1c(SCc2nc3ccccc3nc2C)nnc1-c1cccs1	n	n	n	n	n
COc1cc(/C=C2\CC/C(=C\c3cc(OC)c(O)c(OC)c3)C2=O)cc(OC)c1O	n	28µM	u	u	n
Cc1ccc(C)c(Nc2nnc(-n3nc(C)cc3C)c3ccccc23)c1	x	n	x	n	x
Nc1cccc(C2=Nc3cccc4cccc(c34)N2)c1	n	n	n	n	n
CCOc1ccc(-c2n[nH]c(=S)n2Cc2ccccc2)cc1	n	n	n	u	u
CC1CCN(C(c2ccc(F)cc2)c2sc3nc(-c4ccco4)nn3c2O)CC1 (centres undefined)	x	n	x	n	x
Cc1cccc(N=C2c3cc([N+](=O)[O-])ccc3-c3c2cc([N+](=O)[O-])cc3[N+](=O)[O-])c1	22µM	x	u	n	x
COc1ccc2cc(C3C(C#N)=C(N)OC(C)=C3C(C)=O)c(Cl)nc2c1 (centres undefined)	n	n	n	n	n
CCC(C)[C@H](NC(=O)[C@@H]1CSC2c3ccccc3C(=O)N21)C(=O)NC1CCCC1 (some centres undefined)	n	n	n	n	n
COc1ccc(-c2nn3c(-c4ccccc4C)nnc3c3ccccc23)cc1	x	n	x	n	x
